# Structures can show the parent of a compound that is named as a salt.
# System: Saccharomyces cerevisiae BY4741 SeMeCo community
# Test: z-score of subpopulation abundance vs DMSO median, subpopulation auxotrophic for H; higher = larger share of this subpopulation than in DMSO controls
# Details: 10 µM; 24 h; SM minimal medium; subpopulation (auxotrophy): H
# Protocol: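 Fluorescent four-plasmid SeMeCo (self-establishing metabolically cooperating S. cerevisiae BY4741 community; plasmids pH-mRuby2, pL-mWasabi, pU-eCFP, pM-TagRFP657) was grown 24 h in minimal SM medium with each Selleck FDA-approved drug at 10 µM in 384-well plates. Cells were fixed and imaged by high-content confocal microscopy. For each auxotrophic subpopulation (and the prototroph), a z-score gives the deviation from the DMSO vehicle-control population median.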
row,SMILES,z-score of subpopulation abundance
1,Cc1onc(-c2ccccc2)c1-c1ccc(S(N)(=O)=O)cc1 [Valdecoxib],-0.55
2,COC(=O)C1=C(C#N)NC(C)=C(C(=O)OC(C)C)C1c1cccc([N+](=O)[O-])c1 (stereo not given) [Nilvadipine],1.45
3,NC12CC3CC(CC(C3)C1)C2 [Amantadine HCl],-0.11
4,Cc1c(Cl)cccc1Nc1ccccc1C(=O)O [Tolfenamic Acid],-1.01
5,CC(C)c1nc(N(C)S(C)(=O)=O)nc(-c2ccc(F)cc2)c1/C=C/[C@@H](O)C[C@@H](O)CC(=O)O [Rosuvastatin Calcium],0.06
6,O=C(c1ccc(F)cc1)C1CCN(CCn2c(=O)[nH]c3ccccc3c2=O)CC1 [Ketanserin],-0.82
7,CCN(CC)CCOC(=O)c1ccc(N)cc1 [Procaine],-0.4
8,CCc1cc(C(N)=S)ccn1 [Ethionamide],0.59
9,COc1cccc2c1C(=O)c1c(O)c3c(c(O)c1C2=O)C[C@@](O)(C(C)=O)C[C@@H]3O[C@H]1C[C@H](N)[C@H](O)[C@H](C)O1 [Daunorubicin HCl],0.44
10,Nc1nc(N)nc(-c2cc(Cl)ccc2Cl)n1 [Irsogladine],-0.31
11,COc1ccc2[nH]c([S+]([O-])Cc3ncc(C)c(OC)c3C)nc2c1 (stereo not given) [Omeprazole],1.65
12,C[C@@H](O)[C@H]1C(=O)N2C(C(=O)O)=C(S[C@@H]3CN[C@H](C(=O)N(C)C)C3)[C@H](C)[C@H]12 [Meropenem],-0.03
13,CCCc1nc(C)c2c(=O)nc(-c3cc(S(=O)(=O)N4CCN(CC)CC4)ccc3OCC)[nH]n12 [Vardenafil HCl Trihydrate],0.41
14,O=C1CN(/N=C/c2ccc(-c3ccc([N+](=O)[O-])cc3)o2)C(=O)N1 [Dantrolene sodium hemiheptahydrate],2.07
15,O=C(Cn1cnnn1)N[C@@H]1C(=O)N2C(C(=O)O)=C(CSc3nncs3)CS[C@H]12 [Ceftezole sodium],-0.94
16,C[C@@H](c1nc(-c2ccc(C#N)cc2)cs1)[C@](O)(Cn1cncn1)c1cc(F)ccc1F [Isavuconazole],15.6
17,N[C@@H](CCC(=O)O)C(=O)O [(S)-Glutamic acid],0.17
18,CCC(=O)c1c(O)cc(O)cc1O [Flopropione],0.18
19,CC(=O)OC1CC2(C)C(CC(O)C3C4(C)CCC(O)C(C)C4CCC32C)C1=C(CCC=C(C)C)C(=O)O (stereo not given) [Fusidine],2.59
20,COc1cc2c(cc1OC)C(=O)C(CC1CCN(Cc3ccccc3)CC1)C2 (stereo not given) [Donepezil HCl],0.71

row,SMILES,z-score of subpopulation abundance
1,O=C(O)c1cc(O)c2c(c1)[C@H]([C@H]1c3cc(C(=O)O)cc(O)c3C(=O)c3c(O[C@@H]4O[C@H](CO)[C@@H](O)[C@H](O)[C@H]4O)cccc31)c1cccc(O[C@@H]3O[C@H](CO)[C@@H](O)[C@H](O)[C@H]3O)c1C2=O [Sennoside A],0
2,COc1ccc(C[C@H](N)C(=O)N[C@H]2[C@@H](O)[C@H](n3cnc4c(N(C)C)ncnc43)O[C@@H]2CO)cc1 [Puromycin 2HCl],-0.66
3,c1cnc(N2CCN(Cc3ccc4c(c3)OCO4)CC2)nc1 [Piribedil],0.27
4,CCCCCCCN(CC)CCCC(O)c1ccc(NS(C)(=O)=O)cc1 (stereo not given) [Ibutilide Fumarate],0.34
5,Cc1nc2n(c(=O)c1CCN1CCC(c3noc4cc(F)ccc34)CC1)CCCC2O (stereo not given) [Paliperidone],-0.95
6,CCN(CC)CCNC(=O)c1cc(Cl)c(N)cc1OC [Metoclopramide HCl],-1.04
7,COc1ccc2c(c1)c(CC(=O)OCC(=O)O)c(C)n2C(=O)c1ccc(Cl)cc1 [Acemetacin],0.66
8,NC(=O)c1cnccn1 [Pyrazinamide],-0.45
9,C=C1CCN([C@H](C)[C@](O)(Cn2cncn2)c2ccc(F)cc2F)CC1 [Efinaconazole],11.9
10,C#CCC(Cc1cnc2nc(N)nc(N)c2n1)c1ccc(C(=O)N[C@@H](CCC(=O)O)C(=O)O)cc1 (stereo not given in full) [Pralatrexate],3.97
11,COc1c(N2CCNC(C)C2)c(F)cc2c(=O)c(C(=O)O)cn(C3CC3)c12 (stereo not given) [Gatifloxacin],-0.44
12,O=C(CCCN1CCC(O)(c2ccc(Cl)cc2)CC1)c1ccc(F)cc1 [Haloperidol],-0.68
13,CCCCCCCCCCCCCCCC[N+](C)(C)C [Cetrimonium Bromide (CTAB)],9.21
14,CC1(C)S[C@@H]2[C@H](NC(=O)[C@H](N)c3ccc(O)cc3)C(=O)N2[C@H]1C(=O)O [Amoxicillin trihydrate],-0.05
15,NC(=O)OCC(COC(N)=O)c1ccccc1 [Felbamate],-0.6
16,CO/N=C(\C(=O)N[C@@H]1C(=O)N2C(C(=O)OC(C)OC(C)=O)=C(COC(N)=O)CS[C@H]12)c1ccco1 (stereo not given in full) [Cefuroxime axetil],-0.4
17,Cn1c(=O)c2[nH]cnc2n(C)c1=O [Aminophylline],-0.41
18,Nc1nc2[nH]cc(CCc3ccc(C(=O)N[C@@H](CCC(=O)O)C(=O)O)cc3)c2c(=O)[nH]1 [Pemetrexed Disodium Hydrate],3.82
19,O=C(O)c1cc(-c2ccc(F)cc2F)ccc1O [Diflunisal],-1.33
20,CN(C)CCc1c[nH]c2ccc(CS(=O)(=O)N3CCCC3)cc12 [Almotriptan Malate],-0.37
